Assay results from PubChem BioAssay (NCATS).
Inconclusive results are not listed. Activity calls are given as the source filed them. Calls come from the whole dose curve; as a rule, active = well fitted inhibition curve with a large enough effect; inconclusive = small, poorly fitted or top-dose-only effect; inactive = flat fitted curve, though single readings scatter.
% is set by controls: 0 for no effect and ±100 for the full control effect; potency is the fitted concentration of half-maximal effect.

Each compound was assayed against Ubiquitin carboxyl-terminal hydrolase 1 (Homo sapiens) (UniProt O94782) (assay: Inhibitors of USP1/UAF1: Pilot qHTS (AID 504865; note: nearly all actives have a fitted effect of over 35% in size;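 for activity change, negative = inhibition: rhodamine fluorescence freed from ubiquitin-rhodamine substrate followed over time; top concentration of the series differs between compounds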)). Conditions: purified USP1/UAF1, Ub-rhodamine cleavage fluorescence; series mostly up to 114 µM; activity change, negative = inhibition: at the top concentration.
Sequence of Ubiquitin carboxyl-terminal hydrolase 1 (Homo sapiens) (O94782 whole entry, looked up): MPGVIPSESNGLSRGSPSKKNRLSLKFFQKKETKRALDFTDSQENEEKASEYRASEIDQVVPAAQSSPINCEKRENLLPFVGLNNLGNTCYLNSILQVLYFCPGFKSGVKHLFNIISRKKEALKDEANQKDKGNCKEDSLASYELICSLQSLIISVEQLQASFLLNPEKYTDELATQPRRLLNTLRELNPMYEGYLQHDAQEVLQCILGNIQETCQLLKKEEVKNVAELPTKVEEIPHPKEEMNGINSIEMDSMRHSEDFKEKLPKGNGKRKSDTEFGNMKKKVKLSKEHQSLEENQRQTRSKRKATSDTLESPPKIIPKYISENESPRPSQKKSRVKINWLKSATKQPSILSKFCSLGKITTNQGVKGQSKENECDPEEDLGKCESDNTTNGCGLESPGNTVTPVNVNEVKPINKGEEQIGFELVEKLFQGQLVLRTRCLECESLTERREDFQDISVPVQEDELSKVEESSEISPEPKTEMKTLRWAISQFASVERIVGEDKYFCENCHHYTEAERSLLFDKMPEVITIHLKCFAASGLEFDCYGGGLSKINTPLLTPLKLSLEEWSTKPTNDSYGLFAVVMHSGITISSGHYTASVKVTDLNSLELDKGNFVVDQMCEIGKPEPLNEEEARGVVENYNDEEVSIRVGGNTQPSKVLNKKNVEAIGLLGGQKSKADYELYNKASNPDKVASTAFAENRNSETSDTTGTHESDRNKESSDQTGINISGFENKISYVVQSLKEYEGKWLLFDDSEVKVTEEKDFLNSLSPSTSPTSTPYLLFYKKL
Procedure, shortened: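 USP1/UAF1 complex at 1 nM preincubated 15 min at room temperature with compound, then Ub-Rho substrate added at 150 nM final. Fluorescence (480/540 nm) read kinetically in 50 mM HEPES pH 7.8, 0.5 mM EDTA, 1 mM TCEP, 0.1 mg/ml BSA, 0.01% Tween-20.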
With `C=C1C(=O)C23C(O)C1CCC2[C@]12COC3(O)C(O)C1C(C)(C)CC[C@H]2O` (some centres not stated) the “activity change, negative = inhibition” value was -3.26% (inactive).
For `CC(CCC(=O)O)C1CCC2C3C(=O)CC4CC(=O)CC[C@@]4(C)C3CC(=O)[C@]12C` (some centres not stated), the “activity change, negative = inhibition” value was -4.11% (inactive).
`CSCCC(N)C(=O)NC(CC(C)C)C(=O)NC(Cc1ccccc1)C(=O)O` (configuration not stated) was tested, and the “activity change, negative = inhibition” value was -4.7% (inactive).
With `CC(=O)c1ccc[nH]1` the “activity change, negative = inhibition” value was 0.434% (inactive).
`Cc1onc(-c2c(Cl)cccc2Cl)c1C(=O)NC1C(=O)N2C1SC(C)(C)C2C(=O)O` (configuration not stated) was tested, and the “activity change, negative = inhibition” value was -5.01% (inactive).
For `COc1ccc(-c2cc(=O)c3cc(OC)ccc3o2)cc1`, the “activity change, negative = inhibition” value was -7.92% (inactive).
In the case of `COc1cc2ccc(=O)oc2c(OC)c1OC`, the “activity change, negative = inhibition” value is reported as -8.55% (inactive).
In the case of `Cc1cc(O)c(C)c(O)c1C(=O)O`, the “activity change, negative = inhibition” value is reported as -12.3% (inactive).
In the case of `C=C1c2cccc(O)c2C(O)=C2C(=O)[C@]3(O)C(O)=C(C(N)=O)C(=O)C(N(C)C)C3C(O)C12` (some centres not stated), the Potency is reported as 39.8 µM (active).
In the case of `C[C@@]12CCC(OC(=O)c3ccccc3)CC1CCc1ccccc12` (some centres not stated), the “activity change, negative = inhibition” value is reported as -13.1% (inactive).
`COC1=CC(=O)C=C(OC)C1=O` was tested, and the “activity change, negative = inhibition” value was -6.39% [at 54.9 µM] (inactive).
`Nc1nc(=O)n(C2OC(CO)C(O)C2O)cc1Cl` (configuration not stated) was tested, and the “activity change, negative = inhibition” value was -6.36% (inactive).
For `Oc1ccc2c(c1)OCC1c3cc4c(cc3OC21)OCO4` (configuration not stated), the “activity change, negative = inhibition” value was -8.7% (inactive).
In the case of `CO[C@@]1(NC(=O)Cc2cccs2)C(=O)N2C(C(=O)O)=C(COC(N)=O)CSC21` (some centres not stated), the “activity change, negative = inhibition” value is reported as -13.6% (inactive).
In the case of `COc1cc2c(cc1OC)C(=O)OC2`, the “activity change, negative = inhibition” value is reported as -5.63% (inactive).
With `C=C1C([C@@]2(C)C(OC(C)=O)CC(=O)O[C@@](C)(COC(C)=O)C2CC(=O)OC)C(OC=O)C(OC(=O)C(O)C(C)CC)[C@]2(C)C(c3ccoc3)CC(=O)C12O` (some centres not stated) the “activity change, negative = inhibition” value was -12.2% (inactive).
For `CC(=O)OCC(=O)[C@@]1(O)CCC2C3CCC4=CC(=O)CC[C@]4(C)C3C(=O)C[C@]21C` (some centres not stated), the “activity change, negative = inhibition” value was 1.04% (inactive).
